Among all 5,500 compounds or so, about 2,000 (36%) were called active. Not shown: some 18% with an inconclusive outcome. Rule as the data show it: active = normalized growth mostly below about 0.91 (no sharp cut-off); inconclusive = no clear call, values can overlap the other calls; inactive = mostly above about 0.92. The list shows a part of the results.
Experiment: chemical genetic growth profiling, strain panel (AID 1159580);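 also: tested at 20 µM; growth read once vehicle control cultures reached saturation at 30 °C; 1 = growth at the plate median or of vehicle wells; lower values mean less growth of the strain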
Conditions: growth OD

Measured: normalized growth

CCCCCCCCCCC[C@@H](C[C@H]1OC(=O)[C@H]1CCCCCC)OC(=O)[C@@H](CC(C)C)NC=O
inactive: S. cerevisiae deletion strains, locus YJR043C, strain POL32, stronger effect = lower value 1.03 | S. cerevisiae deletion strains, locus YJR075W, strain HOC1, stronger effect = lower value 1.06 | S. cerevisiae deletion strains, locus YKL009W, strain mrt4, stronger effect = lower value 0.996 | S. cerevisiae deletion strains, locus YKL068W, stronger effect = lower value 1 | S. cerevisiae deletion strains, locus YKL085W, strain MDH1 (second series), stronger effect = lower value 1.02 | S. cerevisiae deletion strains, locus YKL085W, strain MDH1, stronger effect = lower value 1.02 | S. cerevisiae deletion strains, locus YKL160W, strain elf1, stronger effect = lower value 0.988 | S. cerevisiae deletion strains, locus YKL190W, strain CNB1, stronger effect = lower value 1.03 | S. cerevisiae deletion strains, locus YKR001C, strain vps1, stronger effect = lower value 1.03 | S. cerevisiae deletion strains, locus YKR026C, strain gcn3, stronger effect = lower value 1.03 | S. cerevisiae deletion strains, locus YKR091W, strain srl3, stronger effect = lower value 1.05 | S. cerevisiae deletion strains, locus YLL001W, strain dnm1, stronger effect = lower value 1.04 | S. cerevisiae deletion strains, locus YLL026W, stronger effect = lower value 0.997 | S. cerevisiae deletion strains, locus YLL041C, strain sdh2, stronger effect = lower value 1.03 | S. cerevisiae deletion strains, locus YLR027C, strain aat2, stronger effect = lower value 1.03 | S. cerevisiae deletion strains, locus YLR039C, strain RIC1, stronger effect = lower value 1.03 | S. cerevisiae deletion strains, locus YLR058C, strain SHM2, stronger effect = lower value 1.04 | S. cerevisiae deletion strains, locus YLR102C, strain apc9, stronger effect = lower value 1.01 | S. cerevisiae deletion strains, locus YLR221C, strain rsa3, stronger effect = lower value 1.03 | S. cerevisiae deletion strains, locus YLR258W, strain gsy2, stronger effect = lower value 1.03 | S. cerevisiae deletion strains, locus YLR262C, strain YPT6 (second series), stronger effect = lower value 1.1 | S. cerevisiae deletion strains, locus YLR262C, strain YPT6, stronger effect = lower value 1.07 | S. cerevisiae deletion strains, locus YLR268W, strain sec22, stronger effect = lower value 1.02 | S. cerevisiae deletion strains, locus YLR320W, strain mms22, stronger effect = lower value 1.05 | S. cerevisiae deletion strains, locus YLR330W, strain CHS5, stronger effect = lower value 1.03 | S. cerevisiae deletion strains, locus YLR342W, strain FKS1 (second series), stronger effect = lower value 1.02 | S. cerevisiae deletion strains, locus YLR342W, strain FKS1, stronger effect = lower value 1.01 | S. cerevisiae deletion strains, locus YLR357W, strain rsc2, stronger effect = lower value 1.09 | S. cerevisiae deletion strains, locus YLR370C, strain arc18, stronger effect = lower value 1.03 | S. cerevisiae deletion strains, locus YLR371W, strain rom2, stronger effect = lower value 1.01 | S. cerevisiae deletion strains, locus YLR384C, strain iki3, stronger effect = lower value 1.03 | S. cerevisiae deletion strains, locus YLR418C, strain cdc73, stronger effect = lower value 1.03 | S. cerevisiae deletion strains, locus YML016C, strain PPZ1, stronger effect = lower value 1.04 | S. cerevisiae deletion strains, locus YML032C, strain rad52, stronger effect = lower value 1.04 | S. cerevisiae deletion strains, locus YML120C, strain ndi1, stronger effect = lower value 1.02 | S. cerevisiae deletion strains, locus YML124C, strain tub3, stronger effect = lower value 1.01 | S. cerevisiae deletion strains, locus YMR058W, strain fet3, stronger effect = lower value 1.06 | S. cerevisiae deletion strains, locus YMR078C, strain ctf18, stronger effect = lower value 1.03 | S. cerevisiae deletion strains, locus YMR125W, strain sto1, stronger effect = lower value 1.05 | S. cerevisiae deletion strains, locus YMR129W, stronger effect = lower value 1.02 | S. cerevisiae deletion strains, locus YMR205C, strain PFK2, stronger effect = lower value 1.02 | S. cerevisiae deletion strains, locus YMR223W, strain ubp8, stronger effect = lower value 1.03 | S. cerevisiae deletion strains, locus YMR231W, strain pep5, stronger effect = lower value 1.05 | S. cerevisiae deletion strains, locus YMR263W, strain SAP30, stronger effect = lower value 1.04 | S. cerevisiae deletion strains, locus YMR307W, strain GAS1, stronger effect = lower value 1.05 | S. cerevisiae deletion strains, locus YNL067W, strain RPL9B, stronger effect = lower value 1.04 | S. cerevisiae deletion strains, locus YNL071W, strain lat1, stronger effect = lower value 1.02 | S. cerevisiae deletion strains, locus YNL128W, strain TEP1, stronger effect = lower value 1.02 | S. cerevisiae deletion strains, locus YNL153C, strain GIM3, stronger effect = lower value 1.04 | S. cerevisiae deletion strains, locus YNL209W, strain ssb2, stronger effect = lower value 1.06 | S. cerevisiae deletion strains, locus YNL233W, strain BNI4, stronger effect = lower value 1.03 | S. cerevisiae deletion strains, locus YNL248C, strain rpa49, stronger effect = lower value 1.06 | S. cerevisiae deletion strains, locus YNL250W, strain rad50, stronger effect = lower value 1.03 | S. cerevisiae deletion strains, locus YNL271C, strain bni1, stronger effect = lower value 1.02 | S. cerevisiae deletion strains, locus YNL298W, strain CLA4, stronger effect = lower value 1.03 | S. cerevisiae deletion strains, locus YNL307C, strain MCK1, stronger effect = lower value 1.03 | S. cerevisiae deletion strains, locus YNL322C, strain KRE1 (second series), stronger effect = lower value 1.03 | S. cerevisiae deletion strains, locus YNL322C, strain KRE1, stronger effect = lower value 1.04 | S. cerevisiae deletion strains, locus YNR049C, strain mso1, stronger effect = lower value 1.04 | S. cerevisiae deletion strains, locus YNR052C, strain pop2, stronger effect = lower value 1.03 | S. cerevisiae deletion strains, locus YOL006C, strain TOP1, stronger effect = lower value 1.08 | S. cerevisiae deletion strains, locus YOL012C, strain htz1 1.37 | S. cerevisiae deletion strains, locus YOL147C, strain pex11, stronger effect = lower value 1.02 | S. cerevisiae deletion strains, locus YOR001W, strain rrp6, stronger effect = lower value 1.03 | S. cerevisiae deletion strains, locus YOR061W, strain CKA2, stronger effect = lower value 1.03 | S. cerevisiae deletion strains, locus YOR069W, strain VPS5, stronger effect = lower value 1.02 | S. cerevisiae deletion strains, locus YOR070C, strain gyp1, stronger effect = lower value 1.04 | S. cerevisiae deletion strains, locus YOR080W, strain dia2, stronger effect = lower value 0.999 | S. cerevisiae deletion strains, locus YOR083W, strain WHI5, stronger effect = lower value 1.04 | S. cerevisiae deletion strains, locus YOR106W, strain vam3, stronger effect = lower value 1.03 | S. cerevisiae deletion strains, locus YOR136W, strain idh2, stronger effect = lower value 1.03 | S. cerevisiae deletion strains, locus YOR144C, strain elg1, stronger effect = lower value 1.02 | S. cerevisiae deletion strains, locus YOR184W, strain ser1, stronger effect = lower value 1 | S. cerevisiae deletion strains, locus YOR265W, strain rbl2, stronger effect = lower value 1.05 | S. cerevisiae deletion strains, locus YOR270C, strain vph1, stronger effect = lower value 1.11 | S. cerevisiae deletion strains, locus YOR290C, strain snf2, stronger effect = lower value 1.05 | S. cerevisiae deletion strains, locus YOR316C, strain cot1, stronger effect = lower value 1.01 | S. cerevisiae deletion strains, locus YPL051W, strain arl3, stronger effect = lower value 1.06 | S. cerevisiae deletion strains, locus YPL055C, strain LGE1, stronger effect = lower value 1.04 | S. cerevisiae deletion strains, locus YPL078C, strain atp4, stronger effect = lower value 1.08 | S. cerevisiae deletion strains, locus YPL106C, strain sse1, stronger effect = lower value 1.05 | S. cerevisiae deletion strains, locus YPL240C, strain hsp82, stronger effect = lower value 1.02 | S. cerevisiae deletion strains, locus YPL241C, strain CIN2, stronger effect = lower value 1.03 | S. cerevisiae deletion strains, locus YPR119W, strain clb2, stronger effect = lower value 0.996 | S. cerevisiae deletion strains, locus YPR141C, strain kar3, stronger effect = lower value 1.02 | S. cerevisiae deletion strains, locus YPR163C, strain tif3, stronger effect = lower value 1.03 | S. cerevisiae deletion strains, locus YPR167C, strain met16, stronger effect = lower value 1.01 | S. cerevisiae deletion strains, strain wtn01, stronger effect = lower value 1.01 | S. cerevisiae strains, strain wild type, stronger effect = lower value 1.04

Source: PubChem BioAssay AID1159580 (chemical genetic matrix, 2015)
